Laboratory results: the supplement of paper PMC11732987, “Enantioselective OTUD7B fragment discovery through chemoproteomics screening and high-throughput optimisation” (Communications Chemistry, 2025)

Experiments:
Experiment in all cases: log2 ratio of Biotin-Ahx-Ub-VS probe labelling (fragment/DMSO); higher = less target engagement (more negative = stronger competition), active = hit call of the paper (q ≤ 0.05, log2 ratio ≤ -1)
Settings in all cases: compound concentration: 200 uM; treatment time: 3 h
USP42 = target: T1, USP42 (UniProt Q9H9J4)
T1 sequence (whole entry): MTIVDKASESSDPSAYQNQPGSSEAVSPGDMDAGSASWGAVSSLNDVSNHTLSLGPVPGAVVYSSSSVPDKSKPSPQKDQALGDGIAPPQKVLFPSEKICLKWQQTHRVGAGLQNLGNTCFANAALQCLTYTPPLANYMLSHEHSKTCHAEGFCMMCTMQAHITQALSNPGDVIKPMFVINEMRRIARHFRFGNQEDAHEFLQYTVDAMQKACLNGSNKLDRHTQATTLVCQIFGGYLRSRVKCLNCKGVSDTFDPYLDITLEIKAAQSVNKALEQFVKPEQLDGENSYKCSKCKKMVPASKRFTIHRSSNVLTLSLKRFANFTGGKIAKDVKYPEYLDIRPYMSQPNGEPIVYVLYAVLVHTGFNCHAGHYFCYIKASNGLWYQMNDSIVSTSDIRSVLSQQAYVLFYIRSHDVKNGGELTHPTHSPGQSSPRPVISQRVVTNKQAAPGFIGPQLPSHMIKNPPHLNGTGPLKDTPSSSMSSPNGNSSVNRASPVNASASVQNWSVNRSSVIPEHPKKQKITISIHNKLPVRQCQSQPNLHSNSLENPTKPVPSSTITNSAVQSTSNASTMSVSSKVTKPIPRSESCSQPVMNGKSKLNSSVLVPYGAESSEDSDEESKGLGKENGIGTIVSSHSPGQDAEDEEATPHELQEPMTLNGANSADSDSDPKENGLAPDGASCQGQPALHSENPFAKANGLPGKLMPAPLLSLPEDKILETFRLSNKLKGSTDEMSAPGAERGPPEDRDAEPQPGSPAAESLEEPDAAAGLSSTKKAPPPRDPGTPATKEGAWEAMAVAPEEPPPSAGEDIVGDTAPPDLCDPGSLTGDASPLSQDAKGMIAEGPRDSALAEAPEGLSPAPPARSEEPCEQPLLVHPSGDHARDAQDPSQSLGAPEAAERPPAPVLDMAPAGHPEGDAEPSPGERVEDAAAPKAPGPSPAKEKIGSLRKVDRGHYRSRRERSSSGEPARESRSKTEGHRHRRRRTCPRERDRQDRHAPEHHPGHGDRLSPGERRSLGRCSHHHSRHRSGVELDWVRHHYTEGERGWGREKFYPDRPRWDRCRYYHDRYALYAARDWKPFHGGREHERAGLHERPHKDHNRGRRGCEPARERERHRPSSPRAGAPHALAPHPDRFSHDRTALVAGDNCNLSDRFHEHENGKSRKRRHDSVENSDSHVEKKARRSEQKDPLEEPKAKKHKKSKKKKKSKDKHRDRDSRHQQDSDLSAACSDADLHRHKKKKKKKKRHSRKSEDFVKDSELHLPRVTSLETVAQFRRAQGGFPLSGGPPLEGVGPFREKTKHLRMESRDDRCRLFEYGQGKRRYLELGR
Procedure, shortened: (§1)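 Using Biotin-Ahx-Ub-VS at 0.5 µM final for 1 h, DUBs were labelled in HEK293T lysate (495 µg per sample) that had first been treated in triplicate with fragment at 200 µM or vehicle for 3 h. NeutrAvidin enrichment, LysC and trypsin digestion and diaPASEF LC-MS/MS followed. Spectronaut label-free quantities were global-median-normalised. Values are average log2 fragment/vehicle ratios by unpaired t-test, using proteins with ≥2 unique peptides.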

USP46 = USP46 (UniProt P62068)
Procedure, shortened: as §1

USP47 = target: T2, USP47 (UniProt Q96K76)
T2 sequence (whole entry): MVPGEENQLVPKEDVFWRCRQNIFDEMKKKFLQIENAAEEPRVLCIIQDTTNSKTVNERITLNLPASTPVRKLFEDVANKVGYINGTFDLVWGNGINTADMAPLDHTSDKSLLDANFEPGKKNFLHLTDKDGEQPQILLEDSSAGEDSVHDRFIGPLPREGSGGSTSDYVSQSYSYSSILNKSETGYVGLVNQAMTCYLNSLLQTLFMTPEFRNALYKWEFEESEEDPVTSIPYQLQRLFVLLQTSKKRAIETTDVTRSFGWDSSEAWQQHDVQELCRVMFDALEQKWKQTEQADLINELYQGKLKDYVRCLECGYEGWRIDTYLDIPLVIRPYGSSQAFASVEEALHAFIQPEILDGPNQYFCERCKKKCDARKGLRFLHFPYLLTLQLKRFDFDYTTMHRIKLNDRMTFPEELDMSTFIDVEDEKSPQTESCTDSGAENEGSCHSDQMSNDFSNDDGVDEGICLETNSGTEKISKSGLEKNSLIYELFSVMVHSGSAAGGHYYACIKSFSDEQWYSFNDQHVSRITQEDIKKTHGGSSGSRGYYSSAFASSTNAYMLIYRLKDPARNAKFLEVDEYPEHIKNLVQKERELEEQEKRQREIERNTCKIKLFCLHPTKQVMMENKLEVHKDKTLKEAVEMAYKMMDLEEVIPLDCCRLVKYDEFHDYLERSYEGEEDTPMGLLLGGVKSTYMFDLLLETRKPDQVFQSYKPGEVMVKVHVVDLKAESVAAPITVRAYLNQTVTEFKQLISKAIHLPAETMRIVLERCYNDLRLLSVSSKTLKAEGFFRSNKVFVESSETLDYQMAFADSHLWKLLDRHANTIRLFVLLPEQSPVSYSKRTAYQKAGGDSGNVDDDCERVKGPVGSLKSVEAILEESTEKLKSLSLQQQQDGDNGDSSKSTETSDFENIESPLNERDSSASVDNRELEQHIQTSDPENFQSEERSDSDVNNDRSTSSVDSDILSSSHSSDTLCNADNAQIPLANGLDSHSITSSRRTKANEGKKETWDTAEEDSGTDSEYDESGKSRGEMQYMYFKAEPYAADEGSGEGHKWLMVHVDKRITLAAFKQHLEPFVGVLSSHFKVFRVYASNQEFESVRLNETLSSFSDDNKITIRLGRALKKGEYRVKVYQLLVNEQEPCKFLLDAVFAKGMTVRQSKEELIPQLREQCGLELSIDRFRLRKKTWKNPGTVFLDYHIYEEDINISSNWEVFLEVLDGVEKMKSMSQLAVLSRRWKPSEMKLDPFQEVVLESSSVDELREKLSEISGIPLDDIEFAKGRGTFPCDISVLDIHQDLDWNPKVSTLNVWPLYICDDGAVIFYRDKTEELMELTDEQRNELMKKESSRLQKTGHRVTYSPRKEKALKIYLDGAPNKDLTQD
Procedure, shortened: as §1

USP48 = target: T3, USP48 (UniProt Q86UV5)
T3 sequence (whole entry): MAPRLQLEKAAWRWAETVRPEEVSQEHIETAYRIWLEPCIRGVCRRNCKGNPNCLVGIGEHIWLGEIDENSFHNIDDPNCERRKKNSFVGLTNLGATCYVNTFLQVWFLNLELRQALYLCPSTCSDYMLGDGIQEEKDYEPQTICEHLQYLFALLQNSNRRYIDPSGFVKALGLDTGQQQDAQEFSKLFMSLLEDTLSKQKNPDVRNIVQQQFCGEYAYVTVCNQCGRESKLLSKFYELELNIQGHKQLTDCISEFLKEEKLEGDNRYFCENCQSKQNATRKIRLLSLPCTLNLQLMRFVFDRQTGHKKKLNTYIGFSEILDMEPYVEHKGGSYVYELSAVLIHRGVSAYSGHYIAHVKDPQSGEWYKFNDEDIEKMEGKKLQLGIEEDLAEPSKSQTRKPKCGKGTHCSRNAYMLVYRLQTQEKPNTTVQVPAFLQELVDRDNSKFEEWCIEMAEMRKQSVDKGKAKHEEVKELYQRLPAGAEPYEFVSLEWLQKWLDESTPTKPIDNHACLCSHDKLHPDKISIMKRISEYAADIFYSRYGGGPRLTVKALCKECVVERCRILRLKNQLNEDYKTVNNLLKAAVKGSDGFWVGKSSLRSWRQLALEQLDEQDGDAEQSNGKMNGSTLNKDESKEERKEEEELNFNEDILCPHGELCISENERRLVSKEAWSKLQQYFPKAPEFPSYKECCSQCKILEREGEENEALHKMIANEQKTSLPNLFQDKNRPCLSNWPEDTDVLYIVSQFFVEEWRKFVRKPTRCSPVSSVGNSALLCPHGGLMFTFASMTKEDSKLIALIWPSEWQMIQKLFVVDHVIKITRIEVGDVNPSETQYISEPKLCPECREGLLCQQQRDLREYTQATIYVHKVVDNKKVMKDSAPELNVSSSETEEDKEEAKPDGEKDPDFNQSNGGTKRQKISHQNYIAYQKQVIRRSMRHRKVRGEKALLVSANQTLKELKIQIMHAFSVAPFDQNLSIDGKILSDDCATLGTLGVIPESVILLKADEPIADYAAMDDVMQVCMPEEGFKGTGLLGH
Procedure, shortened: as §1

USP5 = target: T4, USP5 (UniProt P45974)
T4 sequence (whole entry): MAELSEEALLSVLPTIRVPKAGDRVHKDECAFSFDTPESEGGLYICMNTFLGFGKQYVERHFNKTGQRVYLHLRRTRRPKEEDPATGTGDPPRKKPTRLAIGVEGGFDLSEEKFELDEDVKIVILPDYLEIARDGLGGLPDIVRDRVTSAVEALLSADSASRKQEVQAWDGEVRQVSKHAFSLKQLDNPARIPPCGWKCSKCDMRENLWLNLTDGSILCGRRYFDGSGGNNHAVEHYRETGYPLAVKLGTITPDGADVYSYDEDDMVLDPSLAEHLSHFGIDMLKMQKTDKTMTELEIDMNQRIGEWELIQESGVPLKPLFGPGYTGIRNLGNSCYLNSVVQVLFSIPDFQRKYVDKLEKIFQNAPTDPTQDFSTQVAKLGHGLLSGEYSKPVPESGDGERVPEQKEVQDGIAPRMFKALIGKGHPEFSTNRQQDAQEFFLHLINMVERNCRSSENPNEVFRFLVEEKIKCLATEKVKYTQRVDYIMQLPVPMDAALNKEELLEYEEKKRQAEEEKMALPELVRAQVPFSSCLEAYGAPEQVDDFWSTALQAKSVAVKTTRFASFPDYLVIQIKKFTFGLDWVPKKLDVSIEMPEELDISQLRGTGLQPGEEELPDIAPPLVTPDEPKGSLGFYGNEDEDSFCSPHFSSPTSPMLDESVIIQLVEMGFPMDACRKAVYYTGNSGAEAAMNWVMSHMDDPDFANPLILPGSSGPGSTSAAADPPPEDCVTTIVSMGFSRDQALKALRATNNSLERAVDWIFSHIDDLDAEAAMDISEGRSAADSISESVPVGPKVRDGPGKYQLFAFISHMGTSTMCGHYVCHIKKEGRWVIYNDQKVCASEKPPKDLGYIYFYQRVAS
Procedure, shortened: as §1

USP54 = USP54 (UniProt Q70EL1)
Procedure, shortened: as §1

USP7 = USP7 (UniProt Q93009)
Procedure, shortened: as §1

USP8 = target: T5, USP8 (UniProt P40818)
T5 sequence (whole entry): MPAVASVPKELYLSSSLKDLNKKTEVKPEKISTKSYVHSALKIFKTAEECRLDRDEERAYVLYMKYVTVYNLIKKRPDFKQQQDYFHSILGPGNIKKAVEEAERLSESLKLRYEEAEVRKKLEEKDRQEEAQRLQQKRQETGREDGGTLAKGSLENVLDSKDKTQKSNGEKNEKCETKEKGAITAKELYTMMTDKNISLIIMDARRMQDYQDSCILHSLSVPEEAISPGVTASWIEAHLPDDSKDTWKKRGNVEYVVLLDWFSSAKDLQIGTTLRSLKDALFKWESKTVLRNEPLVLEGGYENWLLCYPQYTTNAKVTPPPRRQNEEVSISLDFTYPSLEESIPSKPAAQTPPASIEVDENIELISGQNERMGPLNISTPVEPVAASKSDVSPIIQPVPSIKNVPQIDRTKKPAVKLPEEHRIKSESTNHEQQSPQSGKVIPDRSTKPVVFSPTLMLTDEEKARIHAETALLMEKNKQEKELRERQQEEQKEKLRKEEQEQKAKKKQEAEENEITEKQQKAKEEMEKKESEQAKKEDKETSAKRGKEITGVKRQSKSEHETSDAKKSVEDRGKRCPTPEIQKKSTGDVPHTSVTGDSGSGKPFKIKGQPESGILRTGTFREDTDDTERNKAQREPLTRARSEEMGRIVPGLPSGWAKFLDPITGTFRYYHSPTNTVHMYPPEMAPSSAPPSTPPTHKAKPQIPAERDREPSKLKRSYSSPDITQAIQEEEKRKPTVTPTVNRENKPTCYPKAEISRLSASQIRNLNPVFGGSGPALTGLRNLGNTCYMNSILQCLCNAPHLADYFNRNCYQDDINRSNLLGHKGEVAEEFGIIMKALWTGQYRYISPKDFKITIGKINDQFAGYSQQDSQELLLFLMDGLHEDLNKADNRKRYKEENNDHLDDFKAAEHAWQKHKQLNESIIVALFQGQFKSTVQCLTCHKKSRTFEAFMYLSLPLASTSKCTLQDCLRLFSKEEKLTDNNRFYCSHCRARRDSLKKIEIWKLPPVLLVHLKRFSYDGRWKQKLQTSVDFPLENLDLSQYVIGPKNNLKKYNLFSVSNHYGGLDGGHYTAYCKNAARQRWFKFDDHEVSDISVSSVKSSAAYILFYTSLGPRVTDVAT
Procedure, shortened: as §1

Measured: log2 ratio of Biotin-Ahx-Ub-VS probe labelling

USP54, sequence (Q70EL1 whole entry): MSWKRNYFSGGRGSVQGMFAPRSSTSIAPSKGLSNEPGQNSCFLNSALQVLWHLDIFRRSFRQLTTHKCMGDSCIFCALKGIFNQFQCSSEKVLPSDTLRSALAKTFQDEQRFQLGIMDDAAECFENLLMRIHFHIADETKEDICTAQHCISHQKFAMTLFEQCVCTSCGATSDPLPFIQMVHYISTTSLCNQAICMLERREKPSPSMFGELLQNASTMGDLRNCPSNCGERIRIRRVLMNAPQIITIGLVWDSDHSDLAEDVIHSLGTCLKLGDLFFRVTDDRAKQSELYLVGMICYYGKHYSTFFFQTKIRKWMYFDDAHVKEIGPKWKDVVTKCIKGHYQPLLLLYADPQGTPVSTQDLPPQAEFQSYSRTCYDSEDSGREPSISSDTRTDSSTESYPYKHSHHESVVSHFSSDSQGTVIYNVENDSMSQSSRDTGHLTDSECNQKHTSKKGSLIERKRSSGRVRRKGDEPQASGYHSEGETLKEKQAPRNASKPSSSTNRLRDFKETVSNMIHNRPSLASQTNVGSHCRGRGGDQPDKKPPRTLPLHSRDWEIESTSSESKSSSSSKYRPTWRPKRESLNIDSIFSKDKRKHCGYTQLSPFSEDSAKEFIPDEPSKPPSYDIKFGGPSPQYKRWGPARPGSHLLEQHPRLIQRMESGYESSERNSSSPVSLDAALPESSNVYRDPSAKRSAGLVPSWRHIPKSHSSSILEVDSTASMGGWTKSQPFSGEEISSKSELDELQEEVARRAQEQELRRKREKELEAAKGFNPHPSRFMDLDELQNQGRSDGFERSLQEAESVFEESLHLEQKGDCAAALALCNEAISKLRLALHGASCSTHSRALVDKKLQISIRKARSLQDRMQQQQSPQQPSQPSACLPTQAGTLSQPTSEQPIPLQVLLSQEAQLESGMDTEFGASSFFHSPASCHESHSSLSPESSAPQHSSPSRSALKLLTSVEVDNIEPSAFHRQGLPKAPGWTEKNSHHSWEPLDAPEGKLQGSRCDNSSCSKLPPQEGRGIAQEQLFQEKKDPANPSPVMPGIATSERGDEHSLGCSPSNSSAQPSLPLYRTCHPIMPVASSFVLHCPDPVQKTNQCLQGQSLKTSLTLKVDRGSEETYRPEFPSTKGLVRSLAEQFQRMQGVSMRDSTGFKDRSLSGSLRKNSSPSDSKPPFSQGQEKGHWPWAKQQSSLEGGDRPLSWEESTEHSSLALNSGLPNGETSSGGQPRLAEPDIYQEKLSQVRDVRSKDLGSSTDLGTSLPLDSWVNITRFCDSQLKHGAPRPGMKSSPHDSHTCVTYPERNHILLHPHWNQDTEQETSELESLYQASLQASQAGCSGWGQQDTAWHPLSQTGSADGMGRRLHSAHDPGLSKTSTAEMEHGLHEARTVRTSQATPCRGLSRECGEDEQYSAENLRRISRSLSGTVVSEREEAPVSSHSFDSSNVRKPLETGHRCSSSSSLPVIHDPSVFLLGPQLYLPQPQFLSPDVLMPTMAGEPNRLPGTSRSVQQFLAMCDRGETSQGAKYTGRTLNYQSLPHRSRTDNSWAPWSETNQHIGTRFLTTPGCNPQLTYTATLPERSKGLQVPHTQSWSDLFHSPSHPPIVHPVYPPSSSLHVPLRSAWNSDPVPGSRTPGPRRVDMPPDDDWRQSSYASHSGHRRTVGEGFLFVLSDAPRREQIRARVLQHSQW
USP46, sequence (P62068 whole entry): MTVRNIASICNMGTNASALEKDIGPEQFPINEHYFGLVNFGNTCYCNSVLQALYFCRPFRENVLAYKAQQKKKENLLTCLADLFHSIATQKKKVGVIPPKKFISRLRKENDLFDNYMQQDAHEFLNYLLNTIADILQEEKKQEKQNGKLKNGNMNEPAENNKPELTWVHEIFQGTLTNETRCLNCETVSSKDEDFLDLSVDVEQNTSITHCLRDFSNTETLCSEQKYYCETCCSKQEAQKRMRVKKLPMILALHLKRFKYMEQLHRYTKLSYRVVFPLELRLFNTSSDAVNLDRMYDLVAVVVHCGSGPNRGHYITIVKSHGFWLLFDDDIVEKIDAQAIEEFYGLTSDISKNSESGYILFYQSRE
USP7, sequence (Q93009 whole entry, looked up): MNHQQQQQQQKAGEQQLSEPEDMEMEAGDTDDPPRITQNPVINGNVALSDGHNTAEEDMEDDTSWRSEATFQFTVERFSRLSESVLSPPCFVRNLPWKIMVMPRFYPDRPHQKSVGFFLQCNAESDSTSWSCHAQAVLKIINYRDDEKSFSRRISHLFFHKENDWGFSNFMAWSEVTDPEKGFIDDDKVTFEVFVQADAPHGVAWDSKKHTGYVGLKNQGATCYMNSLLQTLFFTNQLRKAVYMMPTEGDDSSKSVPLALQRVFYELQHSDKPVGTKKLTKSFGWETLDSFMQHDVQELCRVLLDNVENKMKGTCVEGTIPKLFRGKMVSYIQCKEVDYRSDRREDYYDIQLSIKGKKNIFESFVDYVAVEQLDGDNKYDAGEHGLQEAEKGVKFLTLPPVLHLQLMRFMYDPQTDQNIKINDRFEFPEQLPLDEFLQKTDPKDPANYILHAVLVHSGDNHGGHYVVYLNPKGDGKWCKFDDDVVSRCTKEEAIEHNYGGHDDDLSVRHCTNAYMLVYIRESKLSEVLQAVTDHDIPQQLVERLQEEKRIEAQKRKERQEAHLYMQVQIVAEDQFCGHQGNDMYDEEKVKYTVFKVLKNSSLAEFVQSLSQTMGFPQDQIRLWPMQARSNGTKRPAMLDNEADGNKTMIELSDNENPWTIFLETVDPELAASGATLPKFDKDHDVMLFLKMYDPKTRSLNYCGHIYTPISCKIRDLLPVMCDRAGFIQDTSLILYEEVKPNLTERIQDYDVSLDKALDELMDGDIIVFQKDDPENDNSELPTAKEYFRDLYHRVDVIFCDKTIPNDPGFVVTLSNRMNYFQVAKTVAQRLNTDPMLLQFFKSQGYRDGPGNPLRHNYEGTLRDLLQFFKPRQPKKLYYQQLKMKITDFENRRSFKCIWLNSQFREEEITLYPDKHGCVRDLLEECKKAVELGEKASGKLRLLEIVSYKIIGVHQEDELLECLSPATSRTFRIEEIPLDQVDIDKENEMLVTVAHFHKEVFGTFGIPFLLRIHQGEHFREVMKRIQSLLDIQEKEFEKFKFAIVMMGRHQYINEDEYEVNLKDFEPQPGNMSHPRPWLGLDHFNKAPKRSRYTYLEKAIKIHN

O=C(CCl)N1CCC(OCc2ccccc2F)CC1
inactive: USP42 0.919 | USP46 0.155 | USP47 -0.138 | USP48 -0.151 | USP5 0.445 | USP54 -0.235 | USP7 -0.391 | USP8 0.124
